# A selection: hits, their analogues and other compounds. The true share with any hit is near 7.8%.
# Lassa entry inh: qHTS for Inhibitors of binding or entry into cells for Lassa Virus; Potency, µM (series often up to 37.9 µM), for the others: at the top dose activity change, negative = inhibition, hits mostly inhibitors; Lassa virus pseudotype entry inhibition, cell reporter; AID 540256, 2011; 300,000 tested, 1.2% active; calls by dose curve; tested in HEK293 cells; note: potency is the fitted concentration of half-maximal effect; nearly all actives have a fitted effect of over 50% in size
# HCV inhibitor: qHTS Assay for Inhibitors of Hepatitis C Virus (HCV). Huh7.5.1 HCVcc-Cre infection, luciferase reporter, 44 h. Potency, µM (doses to about 41.8 µM), inactives show top-dose activity change, negative = inhibition, usual class: inhibitors. 340,000 tested, 3.4% active; active = well fitted inhibition curve with a large enough effect; inconclusive = small, poorly fitted or top-dose-only effect, or another doubt; inactive = no such curve, though single readings can be large or run the other way; note: potency is the fitted concentration of half-maximal effect
#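 HCVcc-Cre virus at an moi near 0.5 was added right after compound to cells cultured 4 h from seeding (1,000 cells/well). Luciferase activity was determined 44 h later, 15 min after substrate addition at RT.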
# HCMV antiviral: qHTS Assay for inhibitors of the human cytomegalovirus (HCMV); activity change, negative = inhibition, % at 57.5 µM; 410,000 tested, 4.5% active; HFF cells, HCMV-luciferase reporter, 72 h; hits give low values; AID 1259415, 2018; in the data active = activity change below about -60%; inconclusive = no clear call, values can overlap the other calls; inactive = above about -39%
#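 After 16 h attachment at 37C, HFF cells received test compound and HCMV-luciferase (1 PFU/cell); reporter luminescence read 72 h later, data normalized against buffer-only and known inhibitor Salinomycin.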
# VACV mCherry inh: qHTS for Stage-Specific Inhibitors of Vaccinia Orthopoxvirus: mCherry Reporter Primary qHTS; Vaccinia virus mCherry reporter infection, fluorescence; 310,000 tested, 0.63% active; Potency, µM (doses to about 36.5 µM), without a hit: top-dose activity change, negative = inhibition, actives largely listed as inhibitors; AID 720579, 2013; calls by dose curve; tested in A549 cells; note: potency is the fitted concentration of half-maximal effect; nearly all actives have a fitted effect of over 35% in size
# Vaccinia Venus: qHTS for Stage-Specific Inhibitors of Vaccinia Orthopoxvirus: Venus Reporter Primary qHTS. Vaccinia virus Venus reporter expression, fluorescence. Potency, µM (doses to about 36.5 µM), for inactives: top-dose activity change, negative = inhibition, actives largely listed as inhibitors. 330,000 tested, 0.46% active. AID 720580, 2013; calls by dose curve; tested in A549 cells; note: potency is the fitted concentration of half-maximal effect; nearly all actives have a fitted effect of over 30% in size
# Marburg entry inh: qHTS for inhibitors of binding or entry into cells for Marburg Virus. Potency, µM (highest dose often 37.8 µM), for the others: top-dose activity change, negative = inhibition, usual class: inhibitors. Marburg virus pseudotyped entry inhibition, cell reporter. 300,000 tested, 1.8% active; calls by dose curve; tested in HEK293 cells; note: potency is the fitted concentration of half-maximal effect
# * hit, by the source's call; i = inactive; ? = inconclusive; . = no result shown; ! = not confirmed by another sample; [ ] = remark or other dose. % is set by controls: 0 for no effect and ±100 for the full control effect.
SMILES,Lassa entry inh,HCV inhibitor,HCMV antiviral,VACV mCherry inh,Vaccinia Venus,Marburg entry inh
CCc1cccc(C)c1NC(=O)C(CC)Sc1nc2ccncc2[nH]1 (stereo not drawn),6.3%[46.1 µM],.,20.5,-0.9%,-0.7%,?
CS(=O)(=O)c1ccccc1NC(=O)COc1ccccc1C(=O)Nc1ccccc1,.,.,.,i,-17.1%,.
COc1ccc(C(=O)N/N=C\c2coc3ccc(Cl)cc3c2=O)cc1,.,-24.0%,-62.6*,.,.,.
COc1ccc(CC(=O)Nc2ccc(-c3nnc(-c4ccccc4)o3)cc2)cc1OC,25.1%[14.3 µM],5.7%,19.2,i,-5.6%,20.4%
CCOC(=O)C1=C(CNCc2ccccc2)NC(=O)NC1c1ccc(C)cc1 (stereo not drawn),-16.3%[46.1 µM],.,-69.7*,-15.4%,-12.3%,-24.0%[46.1 µM]
O=C(Nc1ccc(CN2CCS(=O)(=O)CC2)cc1)c1ccc(F)cc1,.,-7.4%,26.0,.,.,.
N#Cc1cccc2c1-c1ccccc1/C2=N/NC(N)=S,?,12.6µM*,.,?,?,?
COc1cc(OC)c(N(C)C(=O)Nc2cn(CC(C)C)c(=O)c3ccccc23)cc1Cl,18.6%[46.1 µM],.,-20.4,7.9%,-1.2%,.
Cc1ccnc2ccc([N+](=O)[O-])cc12,.,.,.,-14.0%,-5.7%,.
O=C(CNC(=O)c1cccs1)c1ccc([N+](=O)[O-])cc1,0.3%,8.9%,27.7,-17.7%,-12.5%,?
CCN1C(=O)c2ccccc2Sc2ccc(NC(=O)Nc3cc(C)cc(C)c3)cc21,0.1%[46.1 µM],.,-99.5*,?,?,4.7%[46.1 µM]
COc1ccc2c(c1)c(=O)c(C(=O)c1ccc(F)cc1)cn2CC(=O)Nc1ccc2c(c1)OCO2,-16.8%[46.1 µM],.,-11.5,-0.4%,0.3%,-3.5%[46.1 µM]
C=CCOC(=O)N[C@H](C(C(=O)OC)=C(C)NCc1ccccc1)c1cccc(C(F)(F)F)c1,?,.,.,.,.,2.8%[14.2 µM]
COc1ccc(CCNC(=O)Cn2c(=O)n(-c3ccc(OC)c(OC)c3)c(=O)c3ccccc32)cc1OC,-4.4%[46.1 µM],.,1.5,-1.7%,-5.6%,4.7%[46.1 µM]
COc1cccc(CNC(=O)C(CC(C)C)NS(=O)(=O)c2ccc3c(c2)oc(=O)n3C)c1 (stereo not drawn),16.9%[46.1 µM],.,16.9,-10.1%,-13.2%,-13.6%[46.1 µM]
Cc1ccc(-c2noc(-c3nnn(-c4ccc(Br)cc4F)c3C)n2)cc1,25.0%[46.1 µM],.,-14.9,-8.5%,-11.3%,.
COc1ccc(C(=O)C(=NNc2ccccc2)c2ccc(OC)cc2)cc1,-19.8%[46.1 µM],?,?,?,-7.0%,?
COc1ccccc1-c1nc(C#N)c(N2CCc3ccccc3C2)o1,4.9%,11.2µM*,-17.0,.,.,?
CCCOC(=O)c1ccc(Oc2c(-c3ccc(OCC)cc3O)n[nH]c2C)cc1,?,?,-97.6*,-36.2%,?,?
C=CCN=c1scc(-c2ccc(F)cc2)n1/N=C/c1ccccn1,?,?,-85.3*,-21.2%,-6.2%,?
OCCCNc1nc(-c2ccc(Cl)cc2)nc2ccccc12,.,12.6µM*,28.4,.,.,.
CCN1C(=O)C=CC1=O,7.4%,.,.,.,.,28.2µM*!
Cc1ccc(S(=O)(=O)c2cc3c(=O)n4ccccc4nc3n(C3CCCC3)c2=N)cc1,23.8%[46.1 µM],5.01µM*,8.4,-13.8%,-16.8%,0.2%[46.1 µM]
CS(=O)(=O)CC[C@H](C(=O)n1nnc2ccccc21)N1C(=O)c2ccccc2C1=O,.,.,.,.,.,-4.8%[46.1 µM]
COC(=O)c1ccc(Nc2nnc(-c3ccc(C)c(S(=O)(=O)N4CCN(C)CC4)c3)c3ccccc23)cc1,?,.,-29.6,-27.1%,-21.5%,?
SMILES,Lassa entry inh,HCV inhibitor,HCMV antiviral,VACV mCherry inh,Vaccinia Venus,Marburg entry inh
CCc1ccc(C(=O)c2cn(CC(=O)Nc3cccc(OC)c3)c3ccc(OC)cc3c2=O)cc1,-24.5%[46.1 µM],.,-13.0,-3.5%,-13.2%,?
CCOc1ccc(-c2nnc(SCC(=O)Nc3cccc(C#N)c3)o2)cc1,27.0%[46.1 µM],.,22.1,i,-6.7%,0.4%[46.1 µM]
CN(C(=O)CSc1cn(CC(=O)N2CCCC2)c2ccccc12)c1ccccc1,3.3%[46.1 µM],.,-13.4,-9.6%,-2.7%,.
O=C(CCCN1C(=O)c2ccccc2C1=O)N1CC[C@@H](c2ccccc2)C1,.,.,.,.,.,0.3%
CC(C)N(C(=O)CSc1cn(CC(=O)N2CCCCCC2)c2ccccc12)C(C)C,-10.9%[46.1 µM],.,?,-11.9%,-11.3%,.
Cc1cc(C(C)(C)C)cc(C)c1S(=O)(=O)N1CC(=O)Nc2ccccc21,11.2µM*,?,?,i,-9.3%,-34.6%
CCOc1ccc2nc(N(Cc3cccnc3)C(=O)c3ccc4c(c3)OCCO4)sc2c1,22.0%[46.1 µM],.,27.0,0.3%[7.34 µM],3.8%[7.34 µM],.
O=C1NC(=O)N(c2ccc3c(c2)OCO3)C(=O)/C1=C\c1ccc(N2CCCCC2)o1,-9.8%,0.6%,-66.3*,-5.6%,0.0%,-13.8%
CCN(C(=O)CCN1C(=O)/C(=C/c2ccccc2)SC1=S)C1CCS(=O)(=O)C1 (stereo not drawn),?,?,-112.6*,?,?,?
COc1ccccc1C1CN(Cc2cn(C)nc2C)Cc2ccccc2O1 (stereo not drawn),.,.,.,-9.9%,-2.1%,.
CC(C)CON=C1C[C@@H](O)[C@@H](O)[C@@H]2[C@H]3C(=O)N(Cc4ccc5c(c4)OCO5)C(=O)[C@@H]3CC[C@@H]12,.,.,.,.,.,-29.9%[14.2 µM]
CCCc1c(C(=O)N/N=C(\C)c2ccccn2)nnn1-c1nonc1N,.,.,-97.7*,0.891µM*,?,.
Cc1ccccc1S(=O)Cc1ccc(C(=O)N2CCN(c3cccc(C)c3C)CC2)o1 (stereo not drawn),?,.,-83.5*,-22.2%,-21.6%,.
COc1cccc(C(=O)NC(=S)N2CCN(c3ccc(C(F)(F)F)cc3[N+](=O)[O-])CC2)c1,-14.7%,?,-61.9*,-20.9%,-19.3%,7.2%
CCc1cccc(C)c1NC(=O)COC(=O)c1cc([N+](=O)[O-])ccc1N1CCOCC1,-17.9%,10µM*,-12.4,-16.3%,3.0%,?
O=C1NC2C(O)C(O)C(O)C(O)C2c2cc3c(c(O)c21)OCO3 (stereo not drawn),0.141µM*,?,-97.7*,2.24µM*,0.282µM*,?
O=C(NCCCc1nc2ccccc2n1Cc1ccc(Cl)cc1)C1CCCCC1,-8.7%[46.1 µM],.,-9.7,-9.2%,-7.2%,?
CSc1nc2ccc(Cl)cc2[nH]1,20.1%,?,-32.5,.,.,-3.9%
CC1CC(C)CN(C(=O)CSC2=Nc3ccccc3C3=NC(Cc4c[nH]c5ccccc45)C(=O)N23)C1 (stereo not drawn),2.59µM*,-25.2%,.,.,.,?
CC(C)(C)c1cc(Cl)ccc1OCCOCCN1CCCC1,?,?,-10.2,i,-24.5%,8.91µM*
CCCCS(=O)(=O)/C=C\C1C2C=CC(C2)C1S(=O)(=O)CCCC (stereo not drawn),?,15.5%,-4.4,.,-8.2%,0.6%
COc1cccc(C(=O)Nc2cc(NC(=O)c3cccs3)ccc2C)c1OC,.,10µM*,-3.8,.,.,.
C=CCN1CC[C@]23c4c5ccc(O)c4OC2C(=O)CC[C@]3(O)C1C5 (stereo partly drawn),.,.,.,-12.4%,-7.5%,.

# Source: PubChem (National Center for Advancing Translational Sciences (NCATS))
